An excerpt weighted towards active compounds, which were near 2.4% of everything screened.
D2 PAM-1: Beta-Arrestin HTS for Positive Allosteric Modulators of the Human D2 Dopamine Receptor: Potentiators; D(2) dopamine receptor (Homo sapiens), P14416; DiscoveRx D2 beta-arrestin cells, luminescence, 90 min; 100% = 57 uM dopamine signal; potentiation, % (test concentration not listed); 360,000 tested, 0.23% active; AID 624464, 2012; in the data active means potentiation above about 50%; inconclusive means mostly about 30% to 49%
Target sequence (P14416 whole entry, looked up): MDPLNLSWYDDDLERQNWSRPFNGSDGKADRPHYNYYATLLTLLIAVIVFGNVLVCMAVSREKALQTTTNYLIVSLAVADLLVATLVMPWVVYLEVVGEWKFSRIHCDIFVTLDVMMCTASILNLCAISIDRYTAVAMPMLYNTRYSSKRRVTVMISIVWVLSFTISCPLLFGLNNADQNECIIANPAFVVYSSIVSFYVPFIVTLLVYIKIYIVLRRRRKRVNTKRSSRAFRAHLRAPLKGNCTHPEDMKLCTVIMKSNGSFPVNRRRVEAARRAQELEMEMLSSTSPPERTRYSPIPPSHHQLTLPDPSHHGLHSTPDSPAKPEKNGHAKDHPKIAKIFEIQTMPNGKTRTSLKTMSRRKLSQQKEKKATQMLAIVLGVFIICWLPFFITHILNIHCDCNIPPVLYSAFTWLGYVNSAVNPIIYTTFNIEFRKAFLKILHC
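PathHunter beta-arrestin assay in DiscoveRx D2 cells. Compounds were added with an EC20 of dopamine (50 nM final) for 90 min at 37 deg C. Luminescence was read 1 h after detection reagent, with 57 uM dopamine as the EC100 control.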
D2 ag-1: Beta-Arrestin HTS for Positive Allosteric Modulators of the Human D2 Dopamine Receptor: Agonists. D(2) dopamine receptor (Homo sapiens), P14416. DiscoveRx PathHunter D2 beta-arrestin, luminescence, 90 min; 100% = 57 uM dopamine signal. activation, % (no concentration beside the values). 360,000 tested, 0.084% active; in the data active means activation above about 40%; inconclusive means between about 15% and that limit
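DiscoveRx PathHunter D2 beta-arrestin cells (2,100/well) attached overnight, then compound-stimulated 90 min at 37 C in HBSS/10 mM HEPES/0.1% Tween-20 buffer; beta-galactosidase complementation read by luminescence after 1 h at ambient temperature. Dopamine 57 uM final (EC100) as control.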
D2 PAM-2: HTS Assay for Positive Allosteric Modulators of the Human D2 Dopamine Receptor: Primary Screen for Potentiators. HEK293 T-REx D2, calcium flux, EC20 dopamine potentiation. potentiation, % at 10 µM. 340,000 tested, 0.34% active. AID 485347, 2010;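 active means potentiation over 3 SD above the plate norm, cut at about 30% in these data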
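Tetracycline-induced HEK293 T-REx cells force-coupled to calcium signalling expressed D2; compounds were pin-added after a 10 s baseline, read kinetically 180 s, then an EC20 dopamine challenge followed with a further 180 s calcium read.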
D2 ag-2: HTS Assay for Allosteric Agonists of the Human D2 Dopamine Receptor: Primary Screen for Agonists | 340,000 tested, 0.53% active | activation, % at 2 µM | HEK293 T-REx D2 cells, calcium flux agonist mode | AID 485358, 2010 | D(2) dopamine receptor (Homo sapiens), P14416;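 active means activation over 3 SD above normal in the single-dose calcium agonist read, cut at about 30% in these data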
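In this primary screen, compounds producing a positive calcium signal within 180 s of addition to tetracycline-induced, force-coupled HEK293 Trex D2 cells are flagged; cells are dye-loaded with a no-wash calcium kit beforehand.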
D2 antagonist: HTS Assay for Allosteric Antagonists of the Human D2 Dopamine Receptor: Primary Screen for Antagonists | AID 485344, 2010 | HEK293 TREx D2 cells, calcium flux, dopamine EC80 | 340,000 tested, 2% active | inhibition, % at 10 µM | D(2) dopamine receptor (Homo sapiens), P14416; in the data active means inhibition above about 30%; inactive means below that, where a call was filed
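In this primary screen, negative modulation is detected by tracking calcium flux after an EC80 dopamine challenge in inducible HEK293 T-REx D2 cells preexposed to test compound for 180 s.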
D3 ag: qHTS of D3 Dopamine Receptor Agonist: D3 Dopamine Receptor B-arrestin Agonist Confirmatory Assay. 2,300 tested, 4% active. shares compounds with D2 ag-2. AID 720506, 2013. DiscoveRx D3 beta-arrestin cells, luminescence, 90 min. Potency, µM (series often up to 76.9 µM), actives largely listed as activators; further: nearly all actives have a fitted effect of over 70% in size
D2 ag-3: qHTS of D3 Dopamine Receptor Agonist: D2 Dopamine Receptor B-arrestin Agonist Counterscreen; shares compounds with D2 ag-2; DiscoveRx PathHunter D2 beta-arrestin, luminescence, 90 min; response scale: percent relative to full dopamine signal; Potency, µM (top dose mostly 76.9 µM), hits mostly activators; 2,300 tested, 5.9% active; AID 720507, 2013; further: nearly all actives have a fitted effect of over 70% in size
Of the large screens only hits and unclear results are named; the others gave an inactive call (follow-up assays come after a bar, where shown); ! = a repeat was not active. Unless noted, the call rests on the fitted dose curve; in most records, active means well fitted activation curve with a large enough effect; inconclusive means small, poorly fitted or top-dose-only effect; inactive means flat fitted curve, though single readings scatter.

CCN1CCc2c(sc(NC(=S)NC(=O)c3ccco3)c2C(N)=O)C1	D2 ag-2 30 | D3 ag inactive | D2 ag-3 inactive
Brc1ccc(CN2CCN(c3ccccn3)CC2)s1	D2 PAM-1 inconclusive, D2 ag-1 70, D2 ag-2 70, D2 antagonist 69 | D3 ag inconclusive | D2 ag-3 3.5µM
COc1ccccc1N1CCN(CC(C)N(C(=O)C2CCCCC2)c2ccccn2)CC1 (stereo not drawn)	D2 ag-2 40.3, D2 antagonist 82.1 | D3 ag inactive | D2 ag-3 inactive
COc1ccc(S(=O)(=O)c2nnn(-c3ccc(C(C)C)cc3)c2C)cc1	none (no result: D2 PAM-1, D2 ag-1, D2 antagonist)
COCCNC(=O)c1c[nH]c2ccc(S(=O)(=O)N3CCc4ccccc43)cc2c1=O	none
CC(C)Sc1ncc(Cl)c(C(=O)Nc2ccc(S(=O)(=O)N3CCCCC3)cc2)n1	none (no result: D2 PAM-1, D2 ag-1, D2 antagonist)
O=C(N/C(=C\c1ccc(Br)cc1)C(=O)N1CCOCC1)c1ccc(Br)o1	none (no result: D2 PAM-2)
Cn1nnc2c(NCc3ccc(Cl)cc3)ncnc21	none (no result: D2 PAM-1, D2 ag-1, D2 antagonist)
CCOC(=O)c1c(C)oc2nc(C)nc(NCc3cccc(OC)c3)c12	none (no result: D2 PAM-1, D2 ag-1, D2 antagonist)
COc1ccccc1NC(=O)C1=C(C)Nc2nc(SCc3ccccc3)nn2C1c1cccs1 (stereo not drawn)	none (no result: D2 PAM-1, D2 ag-1, D2 antagonist)
COCc1c(C(=O)N2CCN(Cc3ccc4c(c3)OCO4)CC2)oc2ccccc12	D2 ag-1 46, D2 ag-2 70, D2 antagonist 70 | D3 ag inactive | D2 ag-3 10µM
CCOC(=O)C1(CCOC)CCN(Cc2cccc(OCc3ccccc3)c2)CC1	D2 ag-2 63, D2 antagonist 37 | D3 ag inactive | D2 ag-3 inactive
COc1ccccc1CNC(=O)c1ccc(N2Cc3cccc(OC)c3Oc3ncccc32)s1	none (no result: D2 PAM-1, D2 ag-1, D2 ag-2, D2 antagonist)
COc1ccc(-c2[nH]ncc2CN2CCN(Cc3cccs3)CC2)cc1F	none
Cc1cccc(NC(=O)C(c2ccccc2)N2Cc3ccccc3C2=O)c1C (stereo not drawn)	none (no result: D2 PAM-1, D2 ag-1, D2 antagonist)
O=C(COc1cc2oc(=O)c3c(c2cc1Cl)CCC3)NCCCN1CCCC1=O	none
Cc1cc2c(cc3c(SCc4ccccc4Cl)nnc(C)n32)o1	none (no result: D2 PAM-1, D2 ag-1, D2 antagonist)
CCOC(=O)c1ccc(OCC2c3cc(OC)c(OC)cc3CCN2C(=O)Cc2ccc(OC)c(OC)c2)cc1 (stereo not drawn)	none (no result: D2 PAM-1, D2 ag-1, D2 antagonist)
Cc1ccccc1-c1nnc(CN2CCN(c3ccccn3)CC2)o1	none (no result: D2 PAM-1, D2 ag-1, D2 ag-2, D2 antagonist)
CC(=O)Nc1ccc(C2=CC(=O)CC(C)(C)C2)cc1	none | D3 ag inactive | D2 ag-3 inactive
O=C(c1cccc(C(=O)N(c2ccccn2)C2CCCCC2)c1)N(c1ccccn1)C1CCCCC1	D2 ag-1 inconclusive, D2 ag-2 70, D2 antagonist 62 | D3 ag inactive | D2 ag-3 inconclusive
CCOc1ccccc1-n1nnnc1SCC(=O)NC(=O)Cc1ccccc1	none | D3 ag inactive | D2 ag-3 inactive
CC1CN(C(=O)Nc2ccc(C(=O)NCCc3ccccc3)cc2)c2ccccc2S1 (stereo not drawn)	none (no result: D2 PAM-1, D2 ag-1, D2 antagonist)
c1ccc(N2CCN(c3c4c(nc5ncnn35)CCC4)CC2)cc1	none
CCCCN(CC)CCNC(=O)c1cc2c(-c3ccc(Cl)cc3)nn(C)c2s1	D2 PAM-1 57, D2 ag-1 75, D2 ag-2 44!, D2 antagonist 72 | D3 ag inconclusive | D2 ag-3 25µM
COc1cc(C(=O)NCCCc2nc3ccccc3n2CC(C)C)cc(OC)c1OC	none (no result: D2 PAM-1, D2 ag-1, D2 antagonist)
COC(=O)c1[nH]c2ccccc2c1NC(=O)C(C)N1CCN(C(=O)c2ccco2)CC1 (stereo not drawn)	D2 ag-1 inconclusive, D2 ag-2 47 | D3 ag inconclusive | D2 ag-3 inactive
NC(=O)Cn1c(=O)n(CCCCCC(=O)NCc2ccccc2Cl)c(=O)c2sccc21	none (no result: D2 PAM-1, D2 ag-1, D2 antagonist)
CCOc1ccc(C(C)NC(=S)NC2CCCCC2)cc1 (stereo not drawn)	none (no result: D2 PAM-2, D2 ag-2, D2 antagonist)
O=C(CCS(=O)(=O)c1cccc2nonc12)NC1CCCCCC1	none
COc1ccc(-n2c(=O)c3c4c(sc3n(Cc3cc(=O)n5c(C)cccc5n3)c2=O)CCC4)c(OC)c1	none (no result: D2 PAM-1, D2 ag-1, D2 ag-2, D2 antagonist)
CCCC(=O)N1CCN(Cc2ccc3c(c2)OCO3)CC1	D2 ag-2 61 | D3 ag inactive | D2 ag-3 inactive
CCOc1ccccc1NC1(c2ccccc2)C(=O)c2ccccc2C1=O	none (no result: D2 PAM-1, D2 ag-1, D2 antagonist)
CCn1c(C(=O)NCc2ccccc2)cc2sc(Cl)cc21	none (no result: D2 PAM-1, D2 ag-1, D2 antagonist)
CC(OC(=O)/C=C/c1ccco1)C(=O)NC1CCCCC1C (stereo not drawn)	none | D3 ag inactive | D2 ag-3 inactive
COc1ccccc1NC(=O)N(Cc1cccs1)Cc1cc2cc3c(cc2[nH]c1=O)OCO3	D2 antagonist 35.5
Cc1ccc(C(=O)Nc2cc(C(F)(F)F)ccc2-n2cncn2)o1	none
CCOC(=O)N1CCc2c(sc3c2c(=O)n(Cc2ccccc2)c(=O)n3Cc2c(F)cccc2Cl)C1	none (no result: D2 PAM-1, D2 ag-1, D2 ag-2, D2 antagonist)
CCN(CC)S(=O)(=O)c1cccc(C(=O)N/N=C2\CC(=O)CC(C)(C)C2)c1	none | D3 ag inactive | D2 ag-3 inactive
CCN(CC)CCCn1c(=S)[nH]c2ncccc2c1=O	D2 ag-2 50, D2 antagonist 48 | D3 ag inactive | D2 ag-3 inactive
COc1cccc(C(=O)N2c3nc(-c4ccco4)nn3C3(CCCCC3)[C@@H]3CCCC[C@@H]32)c1	none (no result: D2 PAM-1, D2 ag-1, D2 antagonist)

Bioassay records deposited in PubChem by National Center for Advancing Translational Sciences (NCATS).
